Measured values published in PubChem BioAssay.
The source made the active and inactive calls.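 Rule for the calls, unless noted: active = compound raises GLP1 secretion from the human gut endocrine cells, with no numeric limit stated; inactive = the rest.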

Experiments:
[1] = liver-stage malaria parasite load reduction – cell-based, known kinase inhibitor set, luminescence, hepatoma host viability (AID 624392; call rule not given here;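 note: infected cells incubated roughly two days before readout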); conditions: Plasmodium liver stage in hepatoma cells, luciferase luminescence, concentration not given here; liver cell % of control: measured here: host liver cell viability; parasite % of control: stronger effect = lower value
[2] = altered dexamethasone sensitivity, NF-kB reporter, cell-based, luciferase, IL-1B stimulus (AID 624486; call rule not given here;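 for percent of negative control (+Dex): 100% = mean signal of vehicle control wells on the plate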); conditions: IL-1B + dexamethasone, luminescence; percent of negative control (+Dex): actives lie on both sides, concentration not given here; z-score: measured here: IL-1B alone, no Dex
[3] = C. elegans survival during P. aeruginosa infection – whole organism (AID 651566; call rule not given here;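 note: tested at 14 µM; sign flipped so higher z means a lower ratio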); conditions: C. elegans killed by P. aeruginosa, survival ratio
[4] = pro-inflammatory signaling induction in mouse macrophages – cell-based, murine, luminescence (AID 652131; call rule not given here); conditions: murine macrophage pro-inflammatory reporter, stronger effect = higher value
[5] = molecular target: Cellular tumor antigen p53 (Homo sapiens) (UniProt P04637); assay: GFP-p53 level modulators in HPV16+ cells – imaging, known kinase inhibitor set, EGFP/DsRed ratio (AID 1053116; call rule not given here;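 note: cells exposed to compounds for 24 h at 37 °C before reading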); conditions: GFP-p53 stability, stronger effect = higher value; EGFP object count: measured here: GFP-p53 positive objects count
Cellular tumor antigen p53 (Homo sapiens), sequence (P04637 whole entry, looked up): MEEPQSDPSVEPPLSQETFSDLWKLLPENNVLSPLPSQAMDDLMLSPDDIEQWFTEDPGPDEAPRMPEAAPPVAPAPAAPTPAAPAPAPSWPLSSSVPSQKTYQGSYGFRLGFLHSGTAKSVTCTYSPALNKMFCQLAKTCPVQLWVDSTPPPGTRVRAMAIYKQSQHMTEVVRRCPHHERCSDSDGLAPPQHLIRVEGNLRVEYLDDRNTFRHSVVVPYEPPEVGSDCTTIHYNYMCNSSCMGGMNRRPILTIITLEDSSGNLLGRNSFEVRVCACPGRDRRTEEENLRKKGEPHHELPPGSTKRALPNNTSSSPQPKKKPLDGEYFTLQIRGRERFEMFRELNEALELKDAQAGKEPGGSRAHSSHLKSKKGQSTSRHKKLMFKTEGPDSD

[6] = inducers of IRF3 signaling, differentiated THP-1 – cell-based, PMA-stimulated THP-1, luminescence (AID 1053176; call rule not given here); conditions: PMA-differentiated THP-1, IRF3 reporter luminescence; stronger effect = higher value
[7] = MELAS cybrid and Rieske KO viability enhancers – cell-based, MELAS cybrids, Rieske KO mouse fibroblasts, CellTiter-Glo, primary screen (AID 1508586;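 active = mean z-score across replicates of 1.96 or higher in either the MELAS or the Rieske mutant cell line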;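 note: z relative to plate mean and SD of compound and empty wells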); conditions: low glucose
[8] = Wnt pathway potentiators raising nuclear beta-catenin – imaging, WNT3A-conditioned medium, mouse C2C12, NPC library, primary screen (AID 1117326; in the data active = nuclear beta-catenin stimulation mostly above about 4.2%, no sharp cut-off; inactive = mostly below about 10%); conditions: stronger effect = higher value
[9] = stimulators of insulin release from INS-1E, primary screen, cell-based, 5 mM glucose, NPC library (AID 1117329;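 active = compound raises insulin release from rat beta cells at 5 mM glucose, no numeric limit stated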); conditions: rat INS-1E insulin secretion, at 10 µM, stronger effect = higher value
[10] = growth inhibition of GSK3B-pretreated HCT116 cells – cell-based, CellTiter-Glo, 0.2 to 20 µM (AID 1117336;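 active = compounds lowering colon cancer cell viability after pretreatment blocking the GSK3B kinase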); conditions: HCT116 viability after GSK3B inhibitor, at 20 µM, stronger effect = higher value
[11] = inhibition of endothelial tube formation, primary screen, imaging, VEGF stimulated, CD31 staining, tube area, NPC library (AID 1117340;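 active = compound that reduces growth-factor-driven endothelial tube area in a mixed cell culture, no cutoff stated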); conditions: VEGF-stimulated ADSC/ECFC co-culture, at 10 µM, stronger effect = higher value
[12] = GLP1 release stimulators, primary, NCI-H716, NPC library (AID 1117341); conditions: NCI-H716 cells, at 10 µM, stronger effect = higher value
[13] = HCT116 colon cancer cell growth inhibition, primary screen, CellTiter-Glo luminescence, NPC library (AID 1117342;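 active = compounds that lower survival of HCT116 colon cancer cells in the luminescence readout, no numeric limit stated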); conditions: at 20 µM (top of the series)
[14] = reduced SW480 viability measured with CellTiter-Glo, NPC library, primary (AID 1117343;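 active = compounds that lower viability of the colon cancer cells in the luminescence readout, with no numeric limit stated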); conditions: CellTiter-Glo luminescence; at 20 µM (top of the series)
[15] = NPC library primary testing for decreased DLD-1 cell viability via CellTiter-Glo (AID 1117346;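 active = compounds that lower survival of DLD-1 colon cancer cells in the luminescence readout, no cutoff given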); conditions: DLD-1 viability, CellTiter-Glo luminescence; at 20 µM (top of the series)

O=C(NC1NNC2NNC(c3cccnc3)CC21)C1CC1 (centres undefined)
active: percent of negative control (+Dex) [2] 166% | EGFP/DsRed ratio [5] 0.68
-0.386: z-score ([7]; Rieske KO mouse fibroblast survival, CellTiter-Glo 72 h)
79.6%: liver cell % of control [1]
-0.58: z-score [2]
inactive: parasite % of control [1] 32.1% | z-score [3] -1.13 | z-score [4] 4.01 | fraction signal [6] 0.001 | z-score ([7]; MELAS cybrid survival, CellTiter-Glo 48 h, stronger effect = higher value) -1.09
52: EGFP object count [5]

O=C1C(I)=CC(=C(c2cc(I)c(O)c(I)c2)c2ccccc2C(=O)O)C=C1I
inactive: insulin secretion stimulation [9] -0.1% | GLP1 secretion stimulation [12] -3.3%
active: nuclear beta-catenin stimulation ([8]; at 10 µM) 43.7% | viability decrease [10] 98.7% | tube area decrease [11] 106% | inhibition of viability [13] 99.3% | viability decrease (inhibition) [14] 100% | viability decrease (inhibition) [15] 100%
1.8%: nuclear beta-catenin stimulation ([8]; stimulation, at 2 µM)

COP(=S)(OC)Oc1ccc(S(=O)(=O)N(C)C)cc1
inactive: nuclear beta-catenin stimulation ([8]; at 10 µM) -1.9% | insulin secretion stimulation [9] 0.3% | viability decrease [10] -11.8% | tube area decrease [11] -6.5% | GLP1 secretion stimulation [12] -1.2% | inhibition of viability [13] 4.9% | viability decrease (inhibition) [14] 6.4% | viability decrease (inhibition) [15] 0%
-0.5%: nuclear beta-catenin stimulation ([8]; stimulation, at 2 µM)

C[C@H]1CNCCc2ccc(Cl)cc21
inactive: nuclear beta-catenin stimulation ([8]; at 10 µM) 2.8% | insulin secretion stimulation [9] 16.9% | viability decrease [10] -1.35% | tube area decrease [11] -10.5% | GLP1 secretion stimulation [12] 6.1% | inhibition of viability [13] 1.7% | viability decrease (inhibition) [14] 45.3% | viability decrease (inhibition) [15] 0.95%
0.8%: nuclear beta-catenin stimulation ([8]; stimulation, at 2 µM)

COc1cc(CC#N)cc(OC)c1OC
inactive: nuclear beta-catenin stimulation ([8]; at 10 µM) 0% | insulin secretion stimulation [9] 2.2% | viability decrease [10] 2.6% | tube area decrease [11] 36.1% | GLP1 secretion stimulation [12] 4.1% | inhibition of viability [13] 22.6% | viability decrease (inhibition) [14] 15.5% | viability decrease (inhibition) [15] -1.6%
1.2%: nuclear beta-catenin stimulation ([8]; stimulation, at 2 µM)

CCOC(=O)NC(O)C(Cl)(Cl)Cl (centres undefined)
inactive: nuclear beta-catenin stimulation ([8]; at 10 µM) -0.2% | insulin secretion stimulation [9] 0.3% | viability decrease [10] -4.2% | tube area decrease [11] -20.4% | GLP1 secretion stimulation [12] 0.8% | inhibition of viability [13] -2.5% | viability decrease (inhibition) [14] 16.2% | viability decrease (inhibition) [15] 4.55%
2.2%: nuclear beta-catenin stimulation ([8]; stimulation, at 2 µM)

C1CN2CCC1CC2
3.2%: nuclear beta-catenin stimulation ([8]; stimulation, at 2 µM)
inactive: nuclear beta-catenin stimulation ([8]; at 10 µM) 0.4% | insulin secretion stimulation [9] 1.5% | viability decrease [10] -7.5% | tube area decrease [11] 9.8% | GLP1 secretion stimulation [12] 6.5% | inhibition of viability [13] 4% | viability decrease (inhibition) [14] 4.8% | viability decrease (inhibition) [15] 3.1%

CCN1CCCC1CNC(=O)C(O)(c1ccccc1)c1ccccc1 (centres undefined)
inactive: nuclear beta-catenin stimulation ([8]; at 10 µM) 1.8% | insulin secretion stimulation [9] 8.1% | viability decrease [10] -4.1% | tube area decrease [11] -2.9% | GLP1 secretion stimulation [12] -0.1% | inhibition of viability [13] 10.9% | viability decrease (inhibition) [14] 24.2%
1.9%: nuclear beta-catenin stimulation ([8]; stimulation, at 2 µM)
active: viability decrease (inhibition) [15] -4.5%
